In the library only some 7.3% were active in any assay of this set; here they are far more common.
Luc counter: Counterscreen for Luciferase (Kinase-Glo TM) Inhibition; Potency, µM (doses to about 38.3 µM), for inactives: at the top dose activity change, negative = inhibition, hits mostly inhibitors; Kinase-Glo luciferase, ATP luminescence, 8 min; actives 0.28% (n = 200,000); Luciferin 4-monooxygenase (Photuris pensylvanica), Q27757; note: % is set by controls: 0 for no effect and ±100 for the full control effect; nearly all actives have a fitted effect of over 60% in size
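Inhibition of Kinase-Glo luciferase light generation was assessed at 10 uM ATP in pH 7.2 imidazole buffer, with luminescence measured after eight minutes at ambient temperature.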
NPC1 prom act: qHTS Assay for NPC1 Promoter Activators; actives 2.4% (n = 320,000); Potency, µM (series often up to 9.22 µM), inactives show at the highest dose activation, usual class: activators; Huh7 NPC1 promoter luciferase reporter, 24 h; AID 485313, 2010; note: % of control where 0% means no effect; nearly all actives have a fitted effect of over 60% in size
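Quantitative HTS used a cell-based reporter: Huh7 cells stably bearing the NPC1 promoter upstream of luciferase were treated with compounds for 24 h, and promoter activation was read as luminescence.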
SMN2 splice enh: qHTS Assay for Enhancers of SMN2 Splice Variant Expression; HEK293 SMN2-luciferase splicing reporter, luminescence, 30-36 h; Potency, µM (titrated, usually from 46.1 µM), for inactives: at the top dose activity change, positive = activation, usual class: activators; actives 2.8% (n = 210,000); AID 1458, 2008; note: % of control where 0% means no effect; nearly all actives have a fitted effect of over 55% in size
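HEK293 cells carry an SMN2 […]–luciferase reporter in which exon 7 inclusion puts luciferase in frame. Cells were plated 10-12 h before compound addition, then incubated 30-36 h at 37C. ONE-Glo luminescence was read; sodium butyrate at 4.5 mM final served as control.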
ELG1 genotoxic: qHTS screen for small molecules that induce genotoxicity in human embryonic kidney (HEK293T) cells expressing luciferase-tagged ELG1; actives 1.3% (n = 330,000); Potency, µM (top dose mostly 46 µM), for inactives: at the highest dose activity change, positive = activation, hits mostly activators; HEK293T ELG1-luciferase reporter, luminescence, 16 h; note: % of control where 0% means no effect; nearly all actives have a fitted effect of over 60% in size
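HEK293T cells expressing luciferase-tagged ELG1 were treated with compound or DMSO for 16 hr at 37°C. Luciferase activity was then read after 30 min with ONE-Glo at room temperature; rising signal flags genetic stress.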
Rab9 prom act: qHTS Assay for Rab9 Promoter Activators. AID 485297, 2010. actives 2.8% (n = 320,000). Potency, µM (highest dose often 9.22 µM), for the others: top-dose activation, negative = inhibition, usual class: activators. Huh7 Rab9 promoter-luciferase reporter, luminescence, 24 h; note: % of control where 0% means no effect; nearly all actives have a fitted effect of over 60% in size
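Luciferase signal after 10 min detection reagent at ambient indicates Rab9 promoter upregulation; stably transfected Huh7 cells were treated 24 h with compound in DMSO at 37 °C, 5% CO2.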
FLuc modulator: qHTS profiling assay for firefly luciferase inhibitor/activator using purifed enzyme and Km concentrations of substrates (counterscreen for miR-21 project); purified FLuc, Km substrates, luminescence inhibition; Potency, µM (doses to about 57.5 µM), for inactives: top-dose activity change, negative = inhibition, most hits filed as inhibitors; actives 6.9% (n = 360,000);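 note: plate controls were vehicle for no effect and reference inhibitor for full effect; nearly all actives have a fitted effect of over 55% in size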
Target sequence (P08659 whole entry, looked up): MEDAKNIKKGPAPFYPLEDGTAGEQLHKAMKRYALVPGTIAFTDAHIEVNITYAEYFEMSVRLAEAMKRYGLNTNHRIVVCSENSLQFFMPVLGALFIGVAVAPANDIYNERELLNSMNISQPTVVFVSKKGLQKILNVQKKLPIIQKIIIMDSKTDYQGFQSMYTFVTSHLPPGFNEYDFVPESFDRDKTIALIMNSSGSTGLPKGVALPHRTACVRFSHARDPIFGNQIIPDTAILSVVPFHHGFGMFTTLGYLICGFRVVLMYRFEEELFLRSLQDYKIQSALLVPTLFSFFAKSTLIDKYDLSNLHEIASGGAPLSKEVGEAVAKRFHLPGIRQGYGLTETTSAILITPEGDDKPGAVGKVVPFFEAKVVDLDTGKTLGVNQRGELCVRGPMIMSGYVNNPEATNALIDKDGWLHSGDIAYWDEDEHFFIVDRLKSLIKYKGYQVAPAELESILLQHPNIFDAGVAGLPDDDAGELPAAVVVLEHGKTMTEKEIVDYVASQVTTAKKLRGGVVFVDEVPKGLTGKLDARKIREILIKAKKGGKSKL
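Biochemical qHTS of compounds, final roughly 60 µM downward over six points, against 10 nM purified firefly luciferase using Km concentrations of substrates (10 uM D-luciferin, 10 uM ATP) in Tris acetate pH 7.5 buffer; luminescence output.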
Numbers without * were called inactive; ? = inconclusive; . = no result given; [ ] = dose if it differs, or a comment. Calls come from the whole dose curve; as a rule, active = well fitted curve in the direction sought with a large enough effect; inconclusive = small, poorly fitted or top-dose-only effect, or another doubt; inactive = no such curve, though single readings can be large; an effect the other way counts as inactive or inconclusive. Potency is the fitted concentration of half-maximal effect.

SMILES	Luc counter	NPC1 prom act	SMN2 splice enh	ELG1 genotoxic	Rab9 prom act	FLuc modulator
CCOC(=O)CNc1ncnc2c1nnn2C	.	.	.	.	.	0.7%
CCCn1c(=O)c2sccc2n2c(CCCC(=O)Nc3cccc(CC)c3)nnc12	.	.	.	.	.	3.2%
Cc1ccc(C(=O)Nc2cccc(C(=O)N/N=C/c3ccc(F)cc3)c2)cc1	.	2.24µM*	.	15.1%	1.41µM*	2.39µM*
CCCCc1nn2c(=O)cc(COC(=O)c3cccc(NC(=O)CCc4ccccc4)c3)nc2s1	.	.	.	.	.	-2.7%
O=C(OCC(=O)c1ccccc1Cl)c1cnccn1	-3.3%	-6.3%	-6.0%	1.0%	2.4%	?
Cc1cc(OCC(=O)Nc2ccc(C(=O)OC3CCCCC3)cc2)cc(C)c1Cl	.	.	1.5%	.	.	-5.0%
Cc1cccc(OCc2nc3ccccc3c(=O)n2N)c1	-9.1%	?	?	?	?	16.9µM*
Cc1cccc(-n2c(C)cc(C(=O)NC3CCCCC3)c2C)c1	-0.8%	?	?	?	3.55µM*	21.3µM*
Cc1ccc(/C=C/C(=O)Nc2cccc3cccnc23)o1	-3.1%	-1.5%	7.0%	0.7%	7.4%	16.9µM*
COc1cccc(/C=N/Nc2ncnc3scc(-c4ccccc4)c23)c1OC	-0.8%	1.7%	-10.0%	-17.3%	-6.6%	12µM*
COc1ccccc1Nc1c2c(nc3ccccc13)CCC2	.	-25.5%	.	-5.8%	-24.7%	6.0%
CCCc1ccc(-c2cc(NC(=O)CSc3n[nH]c(N)n3)n(-c3ccccc3)n2)cc1	0.1%	16.9%	2.4%	?	14.7%	4.26µM*
c1ccc(Cn2ncc3c(NCc4ccco4)ncnc32)cc1	.	-0.1%	.	-1.6%	1.6%	0.8%
CC1(C)CC(=O)c2cc(-c3nc(-c4ccccc4)cs3)c(=O)[nH]c2C1	.	.	-1.6%	.	.	1.5%
Cc1cc(C(=O)COC(=O)COc2ccccc2C#N)c(C)n1CC1CCCO1 (configuration not stated)	.	-3.1%	.	1.4%	1.2%	3.01µM*
CCN1C(=O)S/C(=C\c2ccc(N3CCOCC3)cc2C)C1=O	.	2µM*	.	?	2µM*	2.69µM*
COc1ccc(-c2nnc(N(C)C(=O)c3cccnc3)s2)cc1	-0.5%	?	15.8%	?	?	13.5µM*
COC(=O)C1=C(C(=O)OC)[C@@H]2N(C)c3ccc(OC)cc3[C@@]23C[C@@H](C(=O)OC)N(C(C)=O)C3=N1	-8.6%[7.66 µM]	.	9.7%[9.22 µM]	.	.	.
COCc1cc(C)nc(SCC(=O)Nc2cccc(C)c2C)c1C#N	3.5%	-1.8%	-23.9%	3.2%	-3.0%	-1.6%
CCOc1ccc(-c2nnn(CCC(=O)O)n2)cc1OC	1.5%	-2.2%	15.7%	-2.0%	0.3%	-1.8%
COC(=O)C(=Cc1ccc(OCc2ccc([N+](=O)[O-])cc2)c(OC)c1)C(=O)OC	0.4%	-0.9%	15.8µM*	?	0.9%	9.53µM*
Cc1cc2n(n1)C(c1ccc(N(C)C)cc1)Nc1ccccc1-2 (configuration not stated)	0.6%	-1.9%	0.8%	15.7%	-7.3%	30.1µM*
OC(COCC1COc2ccccc2O1)CN1CCN(c2ccccc2F)CC1 (configuration not stated)	4.1%	-4.7%	-17.1%	-3.1%	-0.1%	-0.7%
Cc1ccc(C(=O)Nc2ccc(CC(=O)O)cc2)o1	-10.8%	1.5%	?	0.5%	-1.4%	?
O=C(COC(=O)CC1CCCC1)Nc1cc2c(cc1Cl)C(=O)c1ccccc1C2=O	0.1%	3.55µM*	?	14.6µM*	6.31µM*	13.5µM*
CCCNC(=O)C1CCC(Cn2c(=O)c3sccc3n(CC(=O)N(CC)CC)c2=O)CC1 (configuration not stated)	.	.	.	.	.	-1.6%
COc1ccc(NC(=O)c2ccccc2)c([N+](=O)[O-])c1	-5.3%	?	?	?	2.82µM*	?
Cc1ccc(C)c(NC(=O)c2cnn3ccccc23)c1	1.3%	2.2%	-5.0%	?	7.0%	?
O=C(Nc1ccc(F)cc1F)c1cc2ccccc2oc1=O	.	2µM*	.	4.61µM*	1.78µM*	0.757µM*

Assay outcomes: PubChem BioAssay, National Center for Advancing Translational Sciences (NCATS)
